Shown are actives, neighbours in structure and some others; about 31% of the full set was active somewhere.
PLAP activator = activators of human placental alkaline phosphatase; activation fold at 20 µM; P05187; purified PLAP enzyme, luminescent substrate read-out; stronger effect = higher value; 96,000 compounds, 1.2% hits; AID 696; in the data active = activation fold above about 2
CYP2C9 inh = blocks human cytochrome P450 2C9. P11712. CYP2C9 Supersomes, luciferin-H conversion, luminescence. inhibition, % at 5 µM. 96,000 compounds, 20% hits. AID 777;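 active = blocking of liver enzyme CYP2C9 beyond about 50% at 5 µM, limit read from the data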
CYP2C19 inh = human CYP2C19 inhibition. P33261. CYP2C19 Supersomes, luciferin-H EGE luminescence, 30 min. inhibition, % at 5 µM. 96,000 compounds, 21% hits. AID 778;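 active = CYP2C19 inhibition above a set limit at 5 µM in the primary screen, cut at about 50% in these data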
Target sequence (P33261 whole entry, looked up): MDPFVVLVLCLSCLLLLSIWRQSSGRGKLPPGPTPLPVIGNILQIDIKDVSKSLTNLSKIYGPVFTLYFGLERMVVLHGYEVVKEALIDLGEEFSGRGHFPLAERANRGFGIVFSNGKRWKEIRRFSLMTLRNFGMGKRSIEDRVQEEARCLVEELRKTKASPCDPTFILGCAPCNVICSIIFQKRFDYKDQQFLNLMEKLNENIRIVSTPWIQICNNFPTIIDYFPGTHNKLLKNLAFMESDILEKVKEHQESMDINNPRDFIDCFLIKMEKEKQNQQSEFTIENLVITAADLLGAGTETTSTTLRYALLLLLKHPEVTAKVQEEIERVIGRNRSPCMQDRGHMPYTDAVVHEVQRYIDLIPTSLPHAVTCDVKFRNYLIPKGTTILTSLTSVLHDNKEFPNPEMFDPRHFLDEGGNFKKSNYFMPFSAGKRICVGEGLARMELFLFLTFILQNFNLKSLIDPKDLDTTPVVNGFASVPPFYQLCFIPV
CYP2C19 act = increases human CYP2C19 enzyme activity. P33261. recombinant CYP2C19, luciferin-H EGE luminescence; stronger effect = higher value; 0 = fully inhibited enzyme, 1 = untreated enzyme. activation factor at 5 µM. 96,000 tested, under 10 active. AID 1025;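 active = activation factor of at least 2 at 5 µM in the primary screen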
CYP2C9 activ = CYP2C9 (human) activation; P11712; recombinant CYP2C9, luciferin-H conversion, luminescence; stronger effect = higher value; factor 1 = untreated enzyme, 0 = blocked; activation factor at 5 µM; 96,000 compounds, 1.4% hits; AID 1024;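 active = activation factor of 2 or more for CYP2C9 at a 5 µM dose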
Hits are given with their value; – = inactive; · = not tested or not shown.

SMILES | PLAP activator | CYP2C9 inh | CYP2C19 inh | CYP2C19 act | CYP2C9 activ
CCCn1c(=O)c(Cc2ccccc2)c(O)c2ccccc21 | – | – | – | – | –
O=C(NC(C(=O)N/N=C/c1ccccc1)c1n[nH]c(=O)c2ccccc12)c1ccccc1 (centres undefined) | – | 51.9 | – | – | –
COC(=O)C1CCN(C(=O)COC(=O)Cn2cnnn2)CC1 | – | – | – | – | –
C=CCn1c(SCC2=C(C(=O)OCC)C(C)NC(=O)N2)nnc1C1CCCCC1 (centres undefined) | – | – | – | – | –
CC(OC(=O)C1CCN(S(=O)(=O)c2ccc(Cl)cc2)CC1)C(=O)N1CCc2ccccc21 (centres undefined) | – | – | 66 | – | –
CCNS(=O)(=O)c1ccc(NC(=O)Cc2ccc(F)cc2)cc1 | – | – | – | – | –
O=C1C2ON(c3ccccc3)C(c3cccnc3)C2C(=O)N1c1ccc(Cl)c(Cl)c1 (centres undefined) | – | – | 68 | – | –
CCOC(=O)N1CCN(C(=O)c2cc(-c3ccc(OCC)cc3)nc3ccccc23)CC1 | – | 76.4 | – | – | –
O=C(CN1C(=O)COc2ccccc21)c1ccc(Cl)cc1 | – | 86 | 98 | – | –
CCOC(=O)C1=C(N)OC2=C(C(=O)CCC2)C1c1ccco1 (centres undefined) | – | – | – | – | –
COc1ccccc1C(=O)O/N=C(\N)c1ccc(Cl)cc1 | – | – | – | – | 3
Brc1cccc(-c2nnc3sc(CN4CCC5(CC4)OCCO5)cn23)c1 | – | – | – | – | –
COc1ccc(Oc2ccccc2/C=N/O)cc1 | – | – | 70 | – | –
CC(=O)NCCOc1cccc2ccccc12 | – | – | 56 | – | –
CCc1ccc(NC(=O)c2onc(C)c2Cl)cc1 | – | – | – | – | –
CC(=O)c1c(C(C)=O)c(C)n(-c2ccc(O)cc2)c1C | – | – | – | – | –
Cn1c(=O)c2c(nc(CN3CCN(C(=O)c4ccco4)CC3)n2CCCc2ccccc2)n(C)c1=O | – | 85 | – | – | –
Cc1nn(-c2ccccc2)c2c1C1(C(=O)Nc3ccccc31)N1C(=N2)Sc2ccccc21 (centres undefined) | – | – | – | – | –
CCOc1cccc(C=Nc2cc(C)cc(C)c2O)c1O | – | – | – | – | –
Cn1cccc1Cc1nnc(SCC(=O)NCC2CCCO2)n1-c1ccc(F)cc1 (centres undefined) | – | – | – | – | –
Cc1ccc(-n2ncc(C#N)c2/N=C/N2CCOCC2)cc1 | – | 65 | 85 | – | –
Cc1ccc(CNc2ncc(-c3ccc4c(c3)OCO4)n2C)cc1 | · | 74 | 69 | – | –
CCOc1ccc(Nc2nc(Cc3nnc(SCC(=O)NC4CCCCC4)n3C)cs2)cc1 | – | 91 | 79 | – | –
CCN(CC)CCCNC(=O)c1nn(-c2cccc(OC)c2)c(=O)c2ccccc12 | – | – | – | – | –
O=C(CNC(=O)c1ccccc1)NC1(C(=O)NC2CCCC2)CCCCC1 | – | – | – | – | –
SMILES | PLAP activator | CYP2C9 inh | CYP2C19 inh | CYP2C19 act | CYP2C9 activ
CCN(CCCNC(=O)C1CCCN(S(=O)(=O)c2cnc[nH]2)C1)c1ccccc1 (centres undefined) | – | 52 | 78 | – | –
O=C(Oc1ccc2c(c1)OCO2)c1cc2c(s1)CCC2 | – | – | – | – | –
COc1ccc(-c2nc(-c3ccccc3)c(-c3cc([N+](=O)[O-])ccc3C)[nH]2)cc1OC | – | – | – | – | –
Cc1ccc(-c2nn3c(C)nnc3s2)cc1NC(=O)COc1ccc(Cl)cc1 | – | – | – | – | –
Clc1ccc(CSc2nc3ccncc3[nH]2)cc1 | – | 89 | 98 | – | –
COc1ccc(C)cc1NC(=O)C1CCCN(S(=O)(=O)c2cnc[nH]2)C1 (centres undefined) | – | 62.1 | 64.2 | – | –
CCOC(=O)C1=C(C)NC(=O)NC1C1CC=CCC1 (centres undefined) | – | – | 52 | – | –
CCCn1nc2cc(C(=O)NCCc3cccs3)ccc2c1OCC | – | – | 54 | – | –
CN(C)/C=C(/C(=O)c1ccc(Cl)cc1Cl)S(=O)(=O)c1ccc(Cl)cc1 | – | 95.1 | 79.5 | – | –
O=C(CSc1nnc(-c2ccncc2)n1Cc1ccco1)OC1CCCCC1 | – | 92 | 98 | – | –
COc1ccc(OC)c(NS(=O)(=O)c2ccc3c(c2)CCC(=O)N3)c1 | – | – | 53 | – | –
Cc1ccc(-c2noc(C3CCCN(S(=O)(=O)c4ccc(S(=O)(=O)N(C)C)cc4)C3)n2)o1 (centres undefined) | – | 82.0 | – | – | –
CCN(Cc1ccccc1)C(=O)CCCOc1ccccc1 | – | – | 73.4 | – | –
COc1cc(S(=O)(=O)Nc2cccnc2)ccc1F | – | – | – | – | –
COc1cc(N=c2ssnc2Cl)c(OC)cc1Cl | – | 78 | – | – | –
CCOc1ccc(NC(=S)Nc2ccc(C)c([N+](=O)[O-])c2)cc1 | – | – | – | – | –
O=C(CN1C(=O)c2ccccc2C1=O)Nc1sc2c(c1C(=O)NCc1ccco1)CCCC2 | – | 82 | – | – | –
CC(C)C(=O)NC(NC(=S)Nc1cccc2cccnc12)C(Cl)(Cl)Cl (centres undefined) | – | 83.8 | – | – | –
CCOc1ccc(C(=O)Cc2ccc3oc(C(=O)O)cc3c2)c(O)c1 | – | – | – | – | –
COc1ccc(NC(=O)c2ccco2)cc1NC(=O)c1ccc(C)cc1 | – | – | – | – | –
CCC(Sc1nc2ccccc2c2nc3ccccc3n12)C(=O)NCc1ccco1 (centres undefined) | – | 78 | – | – | –
CCn1nnnc1NCc1cccn1C | – | 75.9 | – | – | –
Cn1c(SCCCC(=O)c2ccccc2)nnc1-c1ccncc1 | – | 54 | 68 | – | –
Cc1ccc(NC(=S)NNC(=O)CCn2cc(C)cn2)cc1 | 2.4 | – | – | – | –
CCNC(=O)NC(=O)C(C)SCc1ccccc1C (centres undefined) | – | – | 67 | – | –
SMILES | PLAP activator | CYP2C9 inh | CYP2C19 inh | CYP2C19 act | CYP2C9 activ
O=C(OCc1c(Cl)nc2sccn12)c1cc2c(s1)CCCC2 | – | – | – | – | –
CC1=C(C(=O)Nc2ccccc2)C(c2ccco2)C(C#N)=C(SCc2ccccc2)N1 (centres undefined) | – | 96 | 97 | – | –
CCOc1ccccc1N1CCN(Cc2ccc(OC)c(OC)c2)CC1 | – | – | – | – | –
CCc1nc2c3cnn(-c4cc(Cl)ccc4C)c3ncn2n1 | – | – | 85 | – | –
CCOC(=O)c1ccccc1-c1csc(NS(=O)(=O)c2ccc(Cl)cc2)n1 | – | 99 | – | – | –
O=Cc1cn(-c2ccccc2)nc1-c1cc2cc(O)ccc2oc1=O | – | 81 | – | – | –
COc1ccc(C(=O)Nc2cccc(-c3cnc4ccccc4n3)c2)cc1 | – | · | · | · | ·
CC(C)CC(=O)Nc1ccc(C(=O)COc2ccc(-c3nnco3)cc2)cc1 | – | 93 | 72 | – | –
c1ccc2c(CNCCN3CCOCC3)cccc2c1 | – | – | – | – | –
CCCc1cc(C(=O)Nc2nccs2)cs1 | – | 52 | – | – | –
COc1cc(SC)ccc1C(=O)Nc1ccc2c(c1)OCCO2 | – | 57.8 | 90.8 | – | –
CCOC(=O)c1c(C)[nH]c(C(=O)CSc2ccc(Cl)cc2)c1C | – | 71 | – | – | –
CCC(=O)N1CCN(c2nc(C)nc3sc(C)c(C)c23)CC1 | – | – | – | – | –
CC(=O)c1c(C)[nH]c(C(=O)OCC(=O)N2CCc3ccccc32)c1C | – | – | – | – | –
